{"source": "PubChem BioAssay (EPA / NIEHS)", "note": "Results filed as inconclusive are left out. The source made the active and inactive calls. The calls were made as follows: active = hit-call score of the fitted dose curve at least 0.9, where 1 is the maximum; inconclusive = response in the unintended direction; inactive = score below 0.9."}
{"biological_target": "PGR (gene 5241) (UniProt P06401)", "sequence (P06401 whole entry, looked up)": "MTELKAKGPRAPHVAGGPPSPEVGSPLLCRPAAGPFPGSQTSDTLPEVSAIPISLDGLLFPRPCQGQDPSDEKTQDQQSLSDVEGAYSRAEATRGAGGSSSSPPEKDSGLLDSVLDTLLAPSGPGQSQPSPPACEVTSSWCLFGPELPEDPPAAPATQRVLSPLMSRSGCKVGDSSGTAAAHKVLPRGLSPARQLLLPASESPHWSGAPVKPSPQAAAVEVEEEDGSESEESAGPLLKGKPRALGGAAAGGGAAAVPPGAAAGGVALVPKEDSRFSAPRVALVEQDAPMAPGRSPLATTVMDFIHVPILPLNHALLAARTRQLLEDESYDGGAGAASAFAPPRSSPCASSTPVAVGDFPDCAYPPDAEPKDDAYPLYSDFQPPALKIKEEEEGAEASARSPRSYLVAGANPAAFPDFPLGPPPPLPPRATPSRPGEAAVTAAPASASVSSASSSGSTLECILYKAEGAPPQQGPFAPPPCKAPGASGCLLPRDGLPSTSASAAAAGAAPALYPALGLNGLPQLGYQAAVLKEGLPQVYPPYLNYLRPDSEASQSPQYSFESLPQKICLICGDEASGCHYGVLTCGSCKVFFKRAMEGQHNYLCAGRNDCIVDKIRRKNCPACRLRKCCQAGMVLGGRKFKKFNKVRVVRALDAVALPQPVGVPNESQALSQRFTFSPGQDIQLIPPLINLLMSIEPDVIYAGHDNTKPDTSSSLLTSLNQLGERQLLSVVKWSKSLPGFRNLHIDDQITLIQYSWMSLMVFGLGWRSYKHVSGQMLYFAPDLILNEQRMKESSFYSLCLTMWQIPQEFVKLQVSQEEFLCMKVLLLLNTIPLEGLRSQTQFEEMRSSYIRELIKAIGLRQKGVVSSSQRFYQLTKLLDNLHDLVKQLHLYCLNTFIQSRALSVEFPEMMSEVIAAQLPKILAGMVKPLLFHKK", "assay": "NVS_NR_hPR: NovaScreen (NVS) Nuclear Receptor Binding Assay for human Progestron Receptor (PR) (AID 2283360);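 also: active means loss of bound radioligand signal versus DMSO baseline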", "summary_of_the_method": "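Cell-free radioligand binding using receptor protein extracted from T47D cells, read by scintillation counting 18 hours after dosing. Loss of signal relative to DMSO baseline indicates displacement; primary screen single concentration 25 uM in duplicate, actives followed in concentration series.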"}
{"smiles": "COP(=S)(OC)Oc1ccc(SC)c(C)c1", "outcome": "inactive"}
{"smiles": "O=C(O)CCCOc1ccc(Cl)cc1Cl", "outcome": "inactive"}
{"smiles": "CCCN(CCOc1c(Cl)cc(Cl)cc1Cl)C(=O)n1ccnc1", "outcome": "inactive"}
{"smiles": "N#Cc1c(Cl)c(Cl)c(Cl)c(C#N)c1Cl", "outcome": "inactive"}
{"smiles": "CC(C)(C)C(O)/C(=C\\c1ccc(Cl)cc1Cl)n1cncn1", "note": "(stereo not given)", "AC50": "0.667 µM (active)"}
{"smiles": "O=S(=O)(O)C(F)(F)C(F)(F)C(F)(F)C(F)(F)C(F)(F)C(F)(F)C(F)(F)C(F)(F)F", "AC50": "20.2 µM (active) [middle of 4 runs]"}
{"smiles": "CCOc1nc(NC)nc(NC(=O)NS(=O)(=O)c2ccccc2C(=O)OC)n1", "outcome": "inactive"}
{"smiles": "O=S1OCC2C(CO1)C1(Cl)C(Cl)=C(Cl)C2(Cl)C1(Cl)Cl", "note": "(stereo not given)", "outcome": "inactive"}
{"smiles": "COP(=O)(OC)OC=C(Cl)Cl", "outcome": "inactive"}
{"smiles": "COc1nn(CSP(=S)(OC)OC)c(=O)s1", "outcome": "inactive"}
{"smiles": "ClC1C(Cl)C(Cl)C(Cl)C(Cl)C1Cl", "note": "(stereo not given)", "outcome": "inactive"}
{"smiles": "CNC(=O)CSP(=S)(OC)OC", "AC50": "6.3 µM (active)"}
{"smiles": "Oc1ccc(Cl)cc1Cc1ccccc1", "AC50": "16.5 µM (active) [middle of 6 runs]"}
{"smiles": "CC[C@H](C)[C@H]1O[C@]2(C=C[C@@H]1C)C[C@@H]1C[C@@H](C/C=C(\\C)[C@@H](O[C@H]3C[C@H](OC)[C@@H](O[C@H]4C[C@H](OC)[C@@H](O)[C@H](C)O4)[C@H](C)O3)[C@@H](C)/C=C/C=C3\\CO[C@@H]4[C@H](O)C(C)=C[C@@H](C(=O)O1)[C@]34O)O2", "note": "(tested in a mixture with another compound)", "outcome": "inactive"}
{"smiles": "COP(=S)(OC)Oc1ccc([N+](=O)[O-])cc1", "AC50": "10.3 µM (active)"}
{"smiles": "O=C(O)C(F)(F)C(F)(F)C(F)(F)C(F)(F)C(F)(F)C(F)(F)C(F)(F)F", "outcome": "inactive"}
{"smiles": "CC(C)(C)C(O)C(Oc1ccc(Cl)cc1)n1cncn1", "note": "(stereo not given)", "outcome": "inactive"}
{"smiles": "C[C@H]1[C@H](c2ccc(Cl)cc2)SC(=O)N1C(=O)NC1CCCCC1", "outcome": "inactive"}
{"biological_target": "Retinoic acid receptor alpha (Homo sapiens) (UniProt P10276)", "sequence (P10276 whole entry, looked up)": "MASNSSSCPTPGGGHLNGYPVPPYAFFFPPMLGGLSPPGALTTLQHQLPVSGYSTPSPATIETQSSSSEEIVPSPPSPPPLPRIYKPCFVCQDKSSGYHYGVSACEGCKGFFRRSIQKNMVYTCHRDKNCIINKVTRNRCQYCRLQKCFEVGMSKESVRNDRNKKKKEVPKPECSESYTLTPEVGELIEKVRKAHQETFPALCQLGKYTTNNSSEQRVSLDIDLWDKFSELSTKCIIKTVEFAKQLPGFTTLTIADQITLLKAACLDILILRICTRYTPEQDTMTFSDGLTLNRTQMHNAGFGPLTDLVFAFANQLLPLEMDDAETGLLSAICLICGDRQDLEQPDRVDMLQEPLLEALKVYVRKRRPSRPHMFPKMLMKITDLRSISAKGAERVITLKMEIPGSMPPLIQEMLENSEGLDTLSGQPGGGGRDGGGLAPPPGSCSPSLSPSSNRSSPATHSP", "assay": "NVS_NR_hRARa_Agonist: NovaScreen (NVS) Nuclear Receptor Binding Assay for human Retinoic Acid Alpha Receptor Agonism (RAR) (AID 2283361)", "summary_of_the_method": "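Cell-free TR-FRET binding read-out with extracted human RARα protein, read 2 h after compound addition. Gain of signal scored against DMSO baseline. Primary screen at a single 25 uM in duplicate; actives then retested in concentration series.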"}
{"smiles": "CCC(C)(C)C(=O)OC1=C(c2ccc(Cl)cc2Cl)C(=O)OC12CCCCC2", "outcome": "inactive"}
{"smiles": "N#Cc1c(Cl)c(Cl)c(Cl)c(C#N)c1Cl", "AC50": "36.9 µM (active)"}
{"smiles": "Oc1ccc(Cl)cc1Cc1ccccc1", "outcome": "inactive"}
{"biological_target": "human Thyroid Receptor Alpha (TRa), THRA (gene 7067) (UniProt P10827)", "sequence (P10827 whole entry, looked up)": "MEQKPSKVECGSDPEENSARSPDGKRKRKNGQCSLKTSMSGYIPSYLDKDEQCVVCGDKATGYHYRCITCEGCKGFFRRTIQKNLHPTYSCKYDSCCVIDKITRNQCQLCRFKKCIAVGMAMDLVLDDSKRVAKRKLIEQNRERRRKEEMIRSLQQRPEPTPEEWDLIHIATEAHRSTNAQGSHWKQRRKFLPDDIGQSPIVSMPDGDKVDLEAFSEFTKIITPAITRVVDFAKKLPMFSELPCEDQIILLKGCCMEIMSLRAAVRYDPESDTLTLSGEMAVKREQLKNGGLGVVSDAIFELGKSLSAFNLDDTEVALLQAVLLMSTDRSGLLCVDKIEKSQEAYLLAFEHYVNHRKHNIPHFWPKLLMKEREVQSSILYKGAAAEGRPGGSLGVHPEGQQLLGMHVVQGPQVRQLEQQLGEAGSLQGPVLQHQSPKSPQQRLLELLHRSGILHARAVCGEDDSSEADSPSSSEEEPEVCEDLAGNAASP", "assay": "NVS_NR_hTRa_Antagonist: NovaScreen (NVS) Nuclear Receptor Binding Assay for human Thyroid Receptor Alpha Antagonism (TRa) (AID 2283362);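 also: activity is loss of signal relative to DMSO baseline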", "summary_of_the_method": "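Cell-free binding assay on extracted receptor protein, read 1 h after chemical dosing by AlphaLISA chemiluminescence; loss of signal relative to DMSO baseline marks antagonism. Primary screen ran in duplicate at 25 uM, with concentration series for actives.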"}
{"smiles": "CCCN(CCOc1c(Cl)cc(Cl)cc1Cl)C(=O)n1ccnc1", "AC50": "6.39 µM (active)"}
{"smiles": "COc1cc(OC)nc(NC(=O)NS(=O)(=O)c2cc(NC=O)ccc2C(=O)N(C)C)n1", "outcome": "inactive"}
{"smiles": "N#Cc1c(Cl)c(Cl)c(Cl)c(C#N)c1Cl", "AC50": "40.5 µM (active)"}
{"smiles": "O=S(=O)(O)C(F)(F)C(F)(F)C(F)(F)C(F)(F)C(F)(F)C(F)(F)C(F)(F)C(F)(F)F", "AC50": "12 µM (active)"}
{"smiles": "CCOc1nc(NC)nc(NC(=O)NS(=O)(=O)c2ccccc2C(=O)OC)n1", "outcome": "inactive"}
{"smiles": "COP(=O)(OC)OC=C(Cl)Cl", "outcome": "inactive"}
{"smiles": "COc1nn(CSP(=S)(OC)OC)c(=O)s1", "outcome": "inactive"}
{"smiles": "CNC(=O)CSP(=S)(OC)OC", "outcome": "inactive"}
{"smiles": "O=[N+]([O-])/N=C1\\NCCN1Cc1ccc(Cl)nc1", "outcome": "inactive"}
{"smiles": "CC[C@H](C)[C@H]1O[C@]2(C=C[C@@H]1C)C[C@@H]1C[C@@H](C/C=C(\\C)[C@@H](O[C@H]3C[C@H](OC)[C@@H](O[C@H]4C[C@H](OC)[C@@H](O)[C@H](C)O4)[C@H](C)O3)[C@@H](C)/C=C/C=C3\\CO[C@@H]4[C@H](O)C(C)=C[C@@H](C(=O)O1)[C@]34O)O2", "note": "(tested in a mixture with another compound)", "AC50": "12 µM (active)"}
{"smiles": "O=[N+]([O-])c1c(Cl)c(Cl)c(Cl)c(Cl)c1Cl", "outcome": "inactive"}
{"smiles": "COP(=S)(OC)Oc1ccc([N+](=O)[O-])cc1", "outcome": "inactive"}
{"smiles": "CC(C)(C)C(O)C(Oc1ccc(Cl)cc1)n1cncn1", "note": "(stereo not given)", "outcome": "inactive"}
{"smiles": "CC1(C)C(C=C(Cl)Cl)C1C(=O)OC(C#N)c1ccc(F)c(Oc2ccccc2)c1", "note": "(stereo not given)", "outcome": "inactive"}
